The text below walks through data of PubChem BioAssay (EPA / NIEHS).

Records with an inconclusive call do not appear. Active and inactive are the calls of the source. The calls were made as follows: active = hit-call score of the fitted dose curve at least 0.9, where 1 is the maximum; inconclusive = response in the unintended direction; inactive = score below 0.9.

The target in the test is Nuclear receptor subfamily 1 group I member 2 (Homo sapiens) (UniProt O75469). In words: ATG_PXR_TRANS: Attagene TRANS-FACTORIAL HepG2 Assay for human Pregnane X Receptor (PXR) (AID 2283008). As to the method: ATG_TRANS is a cell-based, multiplexed-readout assay that uses HepG2, a human liver cell line, with measurements taken at 24 hours after chemical dosing in a 24-well plate.ATG_PXR_TRANS is one of 30 assay component(s) measured or calculated from the ATG_TRANS assay. It is designed to make measurements of mRNA induction, a form of inducible reporter, as detected with fluorescence intensity signals by Reverse transcription polymerase chain reaction (RT-PCR) and Capillary electrophoresis technology.Data from the assay component ATG_PXR_TRANS was analyzed into 1 assay endpoint. This assay endpoint, ATG_PXR_TRANS, was analyzed in the positive analysis fitting direction relative to DMSO as the negative control and baseline of activity. Using a type of inducible reporter, measures of mRNA for gain-of-signal activity can be used to understand the reporter gene at the transcription factor-level as they relate to the gene NR1I2. Furthermore, this assay endpoint can be referred to as a primary readout, because this assay has produced multiple assay endpoints where this one serves a reporter gene function. To generalize the intended target to other relatable targets, this assay endpoint is annotated to the nuclear receptor intended target family, where the subfamily is non-steroidal.
Sequence of Nuclear receptor subfamily 1 group I member 2 (Homo sapiens) (O75469 whole entry, looked up): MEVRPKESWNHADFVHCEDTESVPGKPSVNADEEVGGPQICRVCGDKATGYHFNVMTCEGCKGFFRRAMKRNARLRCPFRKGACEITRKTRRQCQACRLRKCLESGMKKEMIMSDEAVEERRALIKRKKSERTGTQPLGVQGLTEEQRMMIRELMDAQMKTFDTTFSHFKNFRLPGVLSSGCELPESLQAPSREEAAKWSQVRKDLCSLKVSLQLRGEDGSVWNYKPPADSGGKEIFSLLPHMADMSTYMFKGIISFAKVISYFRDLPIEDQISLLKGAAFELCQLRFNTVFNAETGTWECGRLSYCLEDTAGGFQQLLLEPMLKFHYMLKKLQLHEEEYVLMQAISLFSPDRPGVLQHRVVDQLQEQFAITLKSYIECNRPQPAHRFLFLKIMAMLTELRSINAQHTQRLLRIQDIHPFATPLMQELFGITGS
Human liver HepG2 cells are transiently transfected with multiple reporter transcription units (MRTUs) in 6-well plates using FuGene 6 reagent (Roche; 3 ml FuGene/1 mg DNA). The MRTU constructs are regulated by a cis-regulating element (promoter). […] A major difference between the CIS and TRANS system is that in CIS activities of endogenous TFs are measured, whereas the TRANS assay evaluates changes in activities of exogenous, chimeric NR-Gal4 proteins. […] At the end of 24 hour incubation, total RNA was isolated using TriZol reagent (Invitrogen). The isolated RNA is then reverse-transcribed using oligo(dT) primer and Mo-MLV reverse transcriptase (Invitrogen) with DNAse I (Ambion) treatment for 30 min. The one-tenth of the produced cDNA was amplified by PCR using Taq DNA polymerase (Invitrogen) and two reporter sequence-specific primers. The PCR products were fluorescently labeled by primer extension with 6-arboxyfluorescein (6-FAM) 5'-labeled reporter sequence-specific primer (2 min at 95 C, 20 s at 68 C and 10 min at 72 C) and these products were digested with 5U of HpaI (New England Biolabs) for 2h at 37 C. The fragments were purified using Qiaquick PCR columns (Qiagen), analyzed on an ABI 3130xL genetic analyzer (Applied Biosystems) with peak positions identified by using a set of X-rhodamine (ROX)-labeled MapMarker1000 molecular weight standards (BioVentures). The raw capillary electrophoresis data was processed using Attagraph software (Attagene).
On to `O=C(O)C(F)(F)C(F)(F)C(F)(F)C(F)(F)C(F)(F)C(F)(F)C(F)(F)C(F)(F)C(F)(F)C(F)F`, for which the AC50 is 64.5 µM (active). For the compound `COC(=O)C1CCC(C(=O)OC)CC1` (stereo not given), the compound was classed as inactive. For the compound `Oc1ccc(Nc2ccccc2)cc1`, the half-maximal activity concentration (AC50) is 20.5 µM (active). `COC(=O)CCC(F)(F)C(F)(F)C(F)(F)C(F)(F)F`: the result was inactive. Still for that read-out and setting: with `FC(F)(F)C(F)(F)C(F)(F)C(F)(F)C(F)(F)CCI` the entry was “inactive”; with `OCCCC(F)(F)C(F)(F)C(F)(F)C(F)(F)C(F)(F)C(F)(F)C(F)(F)F`, “inactive”; with `O=S(=O)(OCC(F)F)C(F)(F)F`, “inactive”. On the same count and under the same terms, as for `CCCCCCS`, the entry is “inactive”. The same measure, in the same setting: as for `CC/C=C\CCOC(C)=O`, the entry is “inactive”; as for `FC(F)(F)C(F)(F)C(F)(F)C(F)(F)C(F)(F)C(F)(F)CC1CO1` (stereo not given), “inactive”.

As to `c1ccc(B(c2ccccc2)c2ccccc2)cc1`, the concentration at half-maximal activity (AC50) was 4.69 µM (active).

On to `CCc1c(Br)c(Br)c(Br)c(Br)c1Br`, for which the AC50 was 7.09 µM (active).

For the compound `CC(C)(C)C(=O)CC(=O)C(F)(F)C(F)(F)C(F)(F)F`, the compound was called inactive. In the case of `N=C(N)C(F)(F)C(F)(F)C(F)(F)C(F)(F)C(F)(F)C(F)(F)C(F)(F)F`, the result was inactive. Still for that read-out and setting: with `CC(C)=CCCC(C)CCOC(=O)C(C)C` (stereo not given) the entry was “inactive”. Take `CC(C)OC(=O)c1ccccc1C(=O)OC(C)C`: the AC50 is 5.74 µM (active). Take `CCCCNc1ccccc1`: the call was inactive. Still for that read-out and setting: as for `CCCCOCCOCCOC(=O)CCCCC(=O)OCCOCCOCCCC`, the entry is “inactive”. For `OCC(F)(F)C(F)(F)C(F)(F)C(F)(F)C(F)(F)C(F)F`, the outcome was inactive. In the case of `CC(Cc1ccc(O)c(O)c1)C(C)Cc1ccc(O)c(O)c1` (stereo not given), the AC50 was 6.87 µM (active). For the compound `CCN(Cc1cccc(S(=O)(=O)O)c1)c1ccc(C(=C2C=CC(=[N+](CC)Cc3cccc(S(=O)(=O)O)c3)C=C2)c2ccc(O)cc2S(=O)(=O)[O-])cc1`, the compound was called inactive.

With `CN(C)Cc1ccccc1O`, the compound was classed as inactive. With `FC(F)(F)C(F)(F)C(F)(F)C(F)(F)C(F)(F)C(F)(F)C(F)(F)C(F)(F)F`, the outcome was inactive. With `Nc1ccc(Oc2cccc(Oc3ccc(N)cc3)c2)cc1`, the AC50 is 22.1 µM (active). Regarding `O=C(O)C(F)(F)C(F)(F)OC(F)(F)F`, the compound was called inactive. Still for that read-out and setting: with `CS(C)(=O)=O` the entry was “inactive”. On the same count and under the same terms, with `CC(C)c1ccccc1N` the entry was “inactive”.

As for `CO[Si](OC)(c1ccccc1)c1ccccc1`, the half-maximal activity concentration (AC50) was 15.4 µM (active).

In the case of `O=C(O)C(F)(F)C(F)(F)C(F)(F)C(F)(F)C(F)(F)C(F)(F)C(F)(F)C(F)(F)C(F)(F)C(F)(F)C(F)(F)C(F)(F)F`, the compound was classed as inactive. `C=C(C)C(=O)OCC(F)(F)C(F)(F)C(F)(F)F`: the call was inactive. Still for that read-out and setting: with `O=C(O)C(F)(F)C(F)(F)C(F)(F)C(F)(F)C(F)(F)C(F)(F)C(F)(F)C(F)(F)C(F)(F)C(F)(F)C(F)(F)C(F)(F)C(F)(F)F` the entry was “inactive”; with `C=CC(=O)OCC(F)(F)C(F)(F)C(F)(F)C(F)(F)COC(=O)C=C`, “inactive”. Same read-out and setting: with `C=CC(=O)OCC(F)(F)C(F)(F)C(F)(F)C(F)(F)C(F)(F)C(F)(F)C(F)(F)F` the entry was “inactive”; with `O=S(=O)(OCCOC(F)(F)F)C(F)(F)F`, “inactive”.

For the compound `O=C(O)C=C(C(F)(F)F)C(F)(F)F`, the compound was called inactive. Take `FC(F)(F)C(F)(F)CNCC(F)(F)C(F)(F)F`: the call was inactive. Same read-out and setting: as for `C1COCCN1`, the entry is “inactive”; as for `NC(=O)C(F)(F)C(F)(F)C(F)(F)C(F)(F)F`, “inactive”. Take `CCc1ccc(C(c2ccc(CC)cc2)C(Cl)Cl)cc1`: the AC50 is 3.55 µM (active).

Regarding `Cc1ccc(S(=O)(=O)NCl)cc1`, the call was inactive.
